# Inconclusive results are not listed. Entries that show only a call come without a potency. Values without a mark were called inactive. The source made the active and inactive calls. Unless noted, calls follow the shape of the full dose curve.
# Tested on: not listed separately
# Assay: cAMP Responsive Elements (CRE) small molecule antagonists, cell-based qHTS assay (AID 1963591; active = well fitted inhibition curve with a large enough effect in the signal ratio in the repeat runs, not every such curve was filed as active; the % refers to the signal ratio)
# Conditions: CRE-bla HEK293T, beta-lactamase FRET ratio; series mostly up to 92.4 µM
# Method in brief: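 HEK293T cells carrying a CRE-driven beta-lactamase reporter receive compound and NKH477 (0.25 uM final) for 3 h. Fluorescence from LiveBLAzer B/G FRET substrate is read after 2 h at room temperature.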
SMILES,Potency,"activity change, negative = inhibition"
CC(O)CC(C)O (stereo unspecified),inactive,–
CN1C(C)(C)CC(O)CC1(C)C,inactive,–
CC(C)CCC(=O)CCC(C)C,inactive,–
CCCCCCCCCCCCCCC,inactive,–
Nc1ccc2cc(S(=O)(=O)O)cc(O)c2c1N=Nc1ccccc1C(F)(F)F,inactive,–
CO/N=C1\CN(c2nc3c(cc2F)c(=O)c(C(=O)O)cn3C2CC2)CC1CN (stereo unspecified),inactive,–
C=C(C)C(=O)OCCOP(=O)(O)OCCOC(=O)C(=C)C,inactive,–
CCCC(=O)O[C@]1(C(=O)COC(=O)CC)CC[C@H]2[C@@H]3CCC4=CC(=O)CC[C@]4(C)[C@H]3[C@@H](O)C[C@@]21C,–,0.328% [at 18.9 µM]
O=Cc1ccccc1Cl,inactive,–
CC(C)(COC(=O)c1ccccc1)COC(=O)c1ccccc1,inactive,–
CN(C)CCOC(=O)C(c1ccccc1)C1(O)CCCC1 (stereo unspecified),inactive,–
CCCCCCCCCCCCCCCC(=O)OCC,inactive,–
CC(O)CN (stereo unspecified),inactive,–
O=C(O)Cc1ccc(OCCNC[C@H](O)c2ccccc2)cc1,inactive,–
O=C(O)c1c(Cl)ccc(Cl)c1Cl,inactive,–
CCCCCCOC(=O)CCCCCCCC(=O)OCCCCCC,inactive,–
Cc1ccccc1N=C(N)N=C(N)N,inactive,–

# Molecular target: Beta-2 adrenergic receptor (Homo sapiens) (UniProt P07550)
# Assay: Adrenergic beta2 receptor (ADRB2) small molecule antagonists, cell-based qHTS assay (AID 1963592); also: nearly all actives have a fitted effect of over 50% in size
# Conditions: CHO-ADRB2 cells, isoproterenol-stimulated cAMP HTRF ratio, 0.5 h; series mostly up to 92.4 µM
# Method in brief: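 Cells (CHO, stable ADRB2 overexpression) incubated 18-20hr at 37C; compounds added from DMSO; agonist mix (1nM isoproterenol, 100uM IBMX, 25uM Ro-20-1724) added; 0.5hr RT; d2-cAMP and anti-cAMP-cryptate added; 1hr RT; 665/615 nm read.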
# Chain of Beta-2 adrenergic receptor (Homo sapiens) (P07550 whole entry, looked up): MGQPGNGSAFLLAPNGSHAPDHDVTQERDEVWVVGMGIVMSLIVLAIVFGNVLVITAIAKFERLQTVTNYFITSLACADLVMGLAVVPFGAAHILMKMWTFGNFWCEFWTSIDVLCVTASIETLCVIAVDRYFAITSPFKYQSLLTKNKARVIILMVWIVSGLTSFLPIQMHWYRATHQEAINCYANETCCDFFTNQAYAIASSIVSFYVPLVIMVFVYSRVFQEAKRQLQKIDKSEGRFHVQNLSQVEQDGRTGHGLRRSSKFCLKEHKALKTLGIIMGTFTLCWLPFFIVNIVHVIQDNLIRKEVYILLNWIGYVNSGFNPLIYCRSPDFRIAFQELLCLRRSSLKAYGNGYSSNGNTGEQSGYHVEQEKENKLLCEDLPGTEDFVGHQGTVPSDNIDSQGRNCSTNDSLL
SMILES,Potency,"activity change, negative = inhibition"
CCOC(=O)C1=NN(c2ccccc2)C(=O)C1,inactive,–
C=C(C)CS(=O)(=O)O,inactive,–
O=C(Cl)c1c(Cl)cccc1Cl,inactive,–
Cc1ccc2c(c1)CCCN2,inactive,–
Cc1nc2ccc(CN(C)c3ccc(C(=O)N[C@@H](CCC(=O)O)C(=O)O)s3)cc2c(=O)[nH]1,inactive,–
CCCCCCCCCCCCCOC(=O)CCSCCC(=O)OCCCCCCCCCCCCC,–,-0.103% [at 19 µM]
O=C=NCC1CCCC(CN=C=O)C1 (stereo unspecified),inactive,–
OC/C=C/c1ccccc1,inactive,–
CC(C)=CC=O,inactive,–
CC(=O)c1ccc(C)cc1,inactive,–
CCCCCCCCCCCCOC(C)=O,inactive,–
CC1=C(C(=O)O)N2C(=O)[C@@H](NC(=O)[C@H](N)C3=CCC=CC3)[C@H]2SC1,inactive,–
Oc1cc2ccccc2c2ccccc12,inactive,–
CC(C)(C)c1ccc(N)cc1,inactive,–
O=C1CCC(=O)N1Cl,inactive,–
COc1ccc(CCO)cc1,inactive,–
CC(=O)OCC1=C(C(=O)O)N2C(=O)[C@@H](NC(=O)CSc3ccncc3)[C@H]2SC1,inactive,–
COC(=O)C(C)=O,inactive,–
SC1CCCC1,inactive,–

SMILES,Potency,"activity change, negative = inhibition"
CC(O)CC(C)O (stereo unspecified),inactive,–
CN1C(C)(C)CC(O)CC1(C)C,inactive,–
CC(C)CCC(=O)CCC(C)C,inactive,–
CCCCCCCCCCCCCCC,inactive,–
Nc1ccc2cc(S(=O)(=O)O)cc(O)c2c1N=Nc1ccccc1C(F)(F)F,inactive,–
C=C(C)C(=O)OCCOP(=O)(O)OCCOC(=O)C(=C)C,inactive,–
C=C(C)C(=O)OCCOCCOC(=O)C(=C)C,inactive,–
CCCC(=O)O[C@]1(C(=O)COC(=O)CC)CC[C@H]2[C@@H]3CCC4=CC(=O)CC[C@]4(C)[C@H]3[C@@H](O)C[C@@]21C,–,0.289% [at 19 µM]
O=Cc1ccccc1Cl,inactive,–
CC(C)(COC(=O)c1ccccc1)COC(=O)c1ccccc1,inactive,–
CN(C)CCOC(=O)C(c1ccccc1)C1(O)CCCC1 (stereo unspecified),inactive,–
CCCC(=O)O[C@]1(C(=O)CO)CC[C@H]2[C@@H]3CCC4=CC(=O)CC[C@]4(C)[C@H]3[C@@H](O)C[C@@]21C,inactive,–
CCCCCCCCCCCCCCCC(=O)OCC,inactive,–
CC(O)CN (stereo unspecified),inactive,–
O=C(O)Cc1ccc(OCCNC[C@H](O)c2ccccc2)cc1,inactive,–
O=C(O)c1c(Cl)ccc(Cl)c1Cl,inactive,–
CC(=O)c1ccc([N+](=O)[O-])cc1,inactive,–
CCCCCCOC(=O)CCCCCCCC(=O)OCCCCCC,inactive,–
Cc1ccccc1N=C(N)N=C(N)N,inactive,–

# Molecular target: Beta-2 adrenergic receptor (Homo sapiens) (UniProt P07550)
# Assay: Adrenergic beta2 receptor (ADRB2) small molecule agonists, cell-based qHTS assay (AID 1963593);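 also: CHO cells stably overexpressing human ADRB2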
# Conditions: CHO-ADRB2 cells, cAMP HTRF, 30 min; series mostly up to 92.4 µM
# Method in brief: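 CHO cells stably over-expressing ADRB2 were plated overnight at 37C, then dosed with compounds plus a stimulation mix containing 100uM IBMX and 25uM Ro-20-1724 for 0.5hr at room temperature. cAMP was measured by HTRF competition, 1hr.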
row,SMILES,Potency
1,O=C(Cl)c1c(Cl)cccc1Cl,inactive
2,Cc1ccc2c(c1)CCCN2,inactive
3,OC/C=C/c1ccccc1,inactive
4,CC(C)=CC=O,inactive
5,CCCCCCCCCCCCOC(C)=O,inactive
6,CC1=C(C(=O)O)N2C(=O)[C@@H](NC(=O)[C@H](N)C3=CCC=CC3)[C@H]2SC1,inactive
7,O=C1CCC(=O)N1Cl,inactive
8,COc1ccc(CCO)cc1,inactive
9,CC(=O)OCC1=C(C(=O)O)N2C(=O)[C@@H](NC(=O)CSc3ccncc3)[C@H]2SC1,inactive
10,CC(O)CC(C)O (stereo unspecified),inactive
11,C=C(C)C(=O)OCCOP(=O)(O)OCCOC(=O)C(=C)C,inactive
12,C=C(C)C(=O)OCCOCCOC(=O)C(=C)C,inactive
13,O=Cc1ccccc1Cl,inactive
14,CCCCCCCCCCCCCCCC(=O)OCC,inactive
15,CC(O)CN (stereo unspecified),inactive
16,O=C(O)c1c(Cl)ccc(Cl)c1Cl,inactive
17,CC(=O)c1ccc([N+](=O)[O-])cc1,inactive
18,CCCCCCOC(=O)CCCCCCCC(=O)OCCCCCC,inactive
19,Cc1ccccc1N=C(N)N=C(N)N,inactive

# Molecular target: D(2) dopamine receptor (Homo sapiens) (UniProt P14416)
# Assay: Dopamine D2 receptor (DRD2) small molecule agonists, cell-based qHTS assay (AID 1963594); also: nearly all actives have a fitted effect of over 35% in size
# Conditions: HEK293-DRD2 cAMP HTRF, agonist mode, 30 min; series mostly up to 92.4 µM
# Method in brief: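 HEK293 cells stably expressing DRD2 were cultured 24 h at 37 C, then given Ro20-1724 (0.1 mM final) and compounds for 10 min at room temperature. NKH477 (200nM) was then added for 30 min. cAMP was read by HTRF.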
# Chain of D(2) dopamine receptor (Homo sapiens) (P14416 whole entry, looked up): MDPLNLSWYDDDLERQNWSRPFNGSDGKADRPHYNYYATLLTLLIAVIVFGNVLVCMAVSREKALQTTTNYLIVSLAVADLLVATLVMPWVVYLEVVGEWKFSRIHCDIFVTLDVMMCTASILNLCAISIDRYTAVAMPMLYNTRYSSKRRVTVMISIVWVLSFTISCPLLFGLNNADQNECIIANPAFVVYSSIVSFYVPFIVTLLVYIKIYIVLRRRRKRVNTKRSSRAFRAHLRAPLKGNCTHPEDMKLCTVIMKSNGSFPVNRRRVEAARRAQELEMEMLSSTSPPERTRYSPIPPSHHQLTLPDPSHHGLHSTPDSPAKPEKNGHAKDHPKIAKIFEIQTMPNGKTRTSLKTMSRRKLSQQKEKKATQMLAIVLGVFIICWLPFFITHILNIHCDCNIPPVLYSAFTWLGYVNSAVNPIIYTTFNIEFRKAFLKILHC
SMILES,Potency,activation
CCOC(=O)C1=NN(c2ccccc2)C(=O)C1,inactive,–
O=C(Cl)c1c(Cl)cccc1Cl,inactive,–
Cc1ccc2c(c1)CCCN2,inactive,–
Cc1nc2ccc(CN(C)c3ccc(C(=O)N[C@@H](CCC(=O)O)C(=O)O)s3)cc2c(=O)[nH]1,inactive,–
CCCCCCCCCCCCCOC(=O)CCSCCC(=O)OCCCCCCCCCCCCC,–,5.42% [at 19 µM]
O=C=NCC1CCCC(CN=C=O)C1 (stereo unspecified),inactive,–
OC/C=C/c1ccccc1,inactive,–
CC(C)=CC=O,inactive,–
CC(=O)c1ccc(C)cc1,inactive,–
CCCCCCCCCCCCOC(C)=O,inactive,–
CC1=C(C(=O)O)N2C(=O)[C@@H](NC(=O)[C@H](N)C3=CCC=CC3)[C@H]2SC1,inactive,–
CC(C)(C)c1ccc(N)cc1,inactive,–
O=C1CCC(=O)N1Cl,inactive,–
COc1ccc(CCO)cc1,inactive,–
CC(=O)OCC1=C(C(=O)O)N2C(=O)[C@@H](NC(=O)CSc3ccncc3)[C@H]2SC1,inactive,–
COC(=O)C(C)=O,inactive,–
SC1CCCC1,inactive,–
CC(O)CC(C)O (stereo unspecified),inactive,–
CC(C)CCC(=O)CCC(C)C,inactive,–

SMILES,Potency,activation
CCCCCCCCCCCCCCC,inactive,–
Nc1ccc2cc(S(=O)(=O)O)cc(O)c2c1N=Nc1ccccc1C(F)(F)F,inactive,–
CO/N=C1\CN(c2nc3c(cc2F)c(=O)c(C(=O)O)cn3C2CC2)CC1CN (stereo unspecified),inactive,–
C=C(C)C(=O)OCCOP(=O)(O)OCCOC(=O)C(=C)C,inactive,–
C=C(C)C(=O)OCCOCCOC(=O)C(=C)C,inactive,–
CCCC(=O)O[C@]1(C(=O)COC(=O)CC)CC[C@H]2[C@@H]3CCC4=CC(=O)CC[C@]4(C)[C@H]3[C@@H](O)C[C@@]21C,–,3.82% [at 19 µM]
O=Cc1ccccc1Cl,inactive,–
CC(C)=CCCC(C)CC(=O)O (stereo unspecified),inactive,–
CC(C)(COC(=O)c1ccccc1)COC(=O)c1ccccc1,inactive,–
CN(C)CCOC(=O)C(c1ccccc1)C1(O)CCCC1 (stereo unspecified),inactive,–
CCCC(=O)O[C@]1(C(=O)CO)CC[C@H]2[C@@H]3CCC4=CC(=O)CC[C@]4(C)[C@H]3[C@@H](O)C[C@@]21C,inactive,–
CCCCCCCCCCCCCCCC(=O)OCC,inactive,–
CC(O)CN (stereo unspecified),inactive,–
O=C(O)Cc1ccc(OCCNC[C@H](O)c2ccccc2)cc1,inactive,–
O=C(O)c1c(Cl)ccc(Cl)c1Cl,inactive,–
CC(=O)c1ccc([N+](=O)[O-])cc1,inactive,–
CCCCCCOC(=O)CCCCCCCC(=O)OCCCCCC,inactive,–
Cc1ccccc1N=C(N)N=C(N)N,inactive,–

# From PubChem BioAssay (Tox21)
